Compound activity as filed in PubChem.
Rows were chosen to be rich in hits. Some 7.9% of all compounds tested hit in one or more screens of this group.
Marburg entry inh – inhibitors of Marburg virus binding or cell entry; Marburg virus pseudotyped entry inhibition, cell reporter; 1.8% of 300,000 active; Potency, µM (doses to about 37.8 µM), for inactives: at the highest dose activity change, negative = inhibition, actives largely listed as inhibitors; calls by dose curve; tested in HEK293 cells; also: potency is read from the fitted curve at half-maximal effect; % is scaled to controls: 0 for no effect and ±100 for the full control effect
HCV inhibitor – blocks hepatitis C virus. Potency, µM (doses to about 41.8 µM), for inactives: at the highest dose activity change, negative = inhibition, usual class: inhibitors. Huh7.5.1 HCVcc-Cre infection, luciferase reporter, 44 h. 3.4% of 340,000 active; also: potency is read from the fitted curve at half-maximal effect; % is scaled to controls: 0 for no effect and ±100 for the full control effect
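Seed cells (1,000/well) for 4 h; treat with compound and infect with HCVcc-Cre, moi about 0.5. Incubate 44 h, then detect luciferase activity.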
LASV entry inh – Lassa virus entry inhibition. Lassa virus pseudotype entry inhibition, cell reporter. Potency, µM (titrated, usually from 37.9 µM), for the others: at the top dose activity change, negative = inhibition, hits mostly inhibitors. 1.2% of 300,000 active. AID 540256; calls by dose curve; tested in HEK293 cells; also: potency is read from the fitted curve at half-maximal effect; % is scaled to controls: 0 for no effect and ±100 for the full control effect; nearly all actives have a fitted effect of over 50% in size
FMDV inh – blocks foot and mouth disease virus | FMDV antiviral cell-based qHTS | Potency, µM (highest dose often 57.9 µM), for inactives: at the highest dose activity change, negative = inhibition, most hits filed as inhibitors | 1.2% of 410,000 active; calls by dose curve; tested in HEK293T cells; also: read-out not given here; potency is read from the fitted curve at half-maximal effect; % is scaled to controls: 0 for no effect and ±100 for the full control effect; nearly all actives have a fitted effect of over 45% in size
HCMV inh – inhibitors of human cytomegalovirus; HFF cells, HCMV-luciferase reporter, 72 h; stronger effect = lower value; activity change, negative = inhibition, % at 57.5 µM; 4.5% of 410,000 active; in the data active = activity change below about -60%; inconclusive = no clear call, values can overlap the other calls; inactive = above about -39%; also: % is scaled to controls: 0 for no effect and ±100 for the full control effect
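Two compound doses tested in HFFs infected with HCMV-luciferase, MOI 1 PFU/cell, 72 h at 37C. Lysate luminescence read with OneGlo; data normalized against buffer-only and 10uM Salinomycin inhibitor controls.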
HCV confirm – confirmation of hepatitis C virus inhibitors; shares compounds with HCV inhibitor; HCVcc-Cre infectious virus cell assay, luciferase, inhibition; Potency, µM (doses to about 41.8 µM), for inactives: top-dose activity, negative = inhibition, actives largely listed as inhibitors; 78% of 640 active; also: potency is read from the fitted curve at half-maximal effect; nearly all actives have a fitted effect of over 80% in size
HCV cytotox – toxic to HCV host cells, flagging false HCV inhibitors. AID 720576. 22% of 640 active. HCV host cell line cytotoxicity counterscreen. shares compounds with HCV inhibitor. Potency, µM (series often up to 41.8 µM), for the others: at the top dose activity change, negative = cytotoxicity, most hits filed as inhibitors;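 also: potency is read from the fitted curve at half-maximal effect; 44 h compound exposure; % is scaled to controls: 0 for no effect and ±100 for the full control effect; nearly all actives have a fitted effect of over 55% in size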
* hit, by the source's call; ? = inconclusive; . = no result shown; [ ] = another dose, or the depositor's remark. Unless noted, calls follow the shape of the dose curve; as a rule, active = well fitted curve in the direction sought with a large enough effect; inconclusive = small, poorly fitted or top-dose-only effect, or another doubt; inactive = no such curve, though single readings can be large; an effect the other way counts as inactive or inconclusive.

SMILES | Marburg entry inh | HCV inhibitor | LASV entry inh | FMDV inh | HCMV inh | HCV confirm | HCV cytotox
Nc1nc(Cl)cc(N2CCC(c3cc(-c4ccc(Cl)cc4)n[nH]3)CC2)n1 | ? | 4µM* | 6.5µM* | 16µM* | -104* | 11µM* | ?
CNCCOc1ccc(Cl)c(Cl)c1 | ? | ? | -42%[46.1 µM] | -10% | -20 | -17% | 43%
Cc1ccc(-c2csc(Cc3nc(-c4cc5ccccc5oc4=O)cs3)n2)cc1 | ? | 5µM* | -54% | . | -80* | 5µM* | 6.3µM*
CN1CCc2nc(SCCOc3ccccc3)c(C#N)cc2C1 | -19% | 3.5µM* | -7% | . | 0 | ? | 6%
COc1ccc(NC(=O)Cn2cc(S(=O)(=O)N3CCN(c4ccccc4F)CC3)c3ccccc3c2=O)cc1Cl | ? | . | 22%[46.1 µM] | 1% | 23 | . | .
COc1ccc(CC(=O)NCC(c2ccc(N(C)C)cc2)N2CCOCC2)cc1 (stereo unspecified) | . | . | ? | -12% | -10 | . | .
Cc1cc(CSc2ccc(Cl)cc2)ccc1N | 4%[46.1 µM] | 4µM* | 1%[46.1 µM] | 15% | 4 | 6.3µM* | -12%
CCOc1ccccc1NC(=O)CSc1ccc2nnc(CCNS(=O)(=O)c3ccccc3)n2n1 | . | . | 6%[46.1 µM] | 8% | 19 | . | .
CC(C)C[C@@H](CO)N1CCN(CC(C)C)CCC1=O | . | 9% | . | -24% | -24 | . | .
Cc1cccc(-n2ncc3c(NCc4cccnc4)ncnc32)c1 | . | -29% | . | 21% | 132 | . | .
COc1ccc(-c2ccc3oc(-c4ccc(OC)cc4)c(C#CCCO)c3c2)cc1 | . | 1.1µM* | . | -23% | 18 | 2.2µM* | 15%
COc1ccc(/C=C/C(=O)N2CCC(C(N)=O)CC2)cc1S(=O)(=O)N1CCOCC1 | -2% | 20% | ? | 22% | -4 | . | .
O=C(Nc1cccc(NC(=O)c2ccc(-c3ccc(Br)cc3)o2)c1)c1ccco1 | ? | 6.3µM* | ? | -10% | ? | 7µM* | 17%
Cc1cc(C)n(S(=O)(=O)c2ccccc2)n1 | 2%[46.1 µM] | -12% | -5% | 3% | -2 | . | .
CCOC(=O)c1c(C)n(C)c2cc(Br)c(OC)cc12 | 4%[14.2 µM] | 7.9µM* | 4% | -14% | -28 | 14µM* | 16%
CC(=O)c1cccc(NC(=O)c2ccc(S(=O)(=O)N3CCCC3)cc2)c1 | 3%[46.1 µM] | 1% | 7%[46.1 µM] | -13% | -6 | . | .
COc1ccc(Br)cc1CNC(=O)c1cc2ccccn2n1 | . | . | ? | 10% | -13 | . | .
O=C(NC(=S)N1CC=CCC1)c1ccccc1 | . | . | . | 1% | 6 | . | .
Cc1nn2c(NCCCN(C)C)c3c(nc2c1-c1ccccc1)CCCC3 | 7.1µM* | 2µM* | ? | -14% | -20 | 7µM* | 6%
c1coc(CNc2nc3nonc3nc2NCc2ccco2)c1 | ? | ? | -10% | ? | -72* | 2.2µM* | -23%
COc1ccc(CNC(=O)C2CCN(S(=O)(=O)c3cccc4nonc34)CC2)cc1OC | . | . | -4%[46.1 µM] | -17% | -3 | . | .
COC(=O)[C@@H]1[C@@H](CO)[C@@H]2Cn3c(ccc(Br)c3=O)[C@H]1N2C(=O)c1ccncc1 | . | . | . | . | -3 | . | .
C(=C\c1ccccc1)/CN1CCN(C(c2cccs2)c2nnnn2-c2ccc3c(c2)OCCO3)CC1 (stereo unspecified) | . | . | . | -19% | -8 | . | .
CCOc1ccc2nc(SCC(=O)NCc3ccc4c(c3)OCO4)[nH]c2c1 | 9% | 4µM* | -11% | -19% | 143 | ? | -17%
Cc1ccc(CN(Cc2ccccc2)C(=S)Nc2ccccc2C)o1 | -2%[46.1 µM] | 3.2µM* | ? | -11% | 55 | -24% | 36%
CCOC(=O)c1ccc(NC(=O)NCCc2ccccc2OC)cc1 | . | -24% | . | ? | -22 | . | .
COc1ccc(C(=O)CC2(O)C(=O)N(CCc3ccccc3)c3ccc(Br)cc32)cc1OC (stereo unspecified) | ? | . | ? | -26% | 1 | . | .
